Pol eta inh-1 = DNA polymerase eta (human) inhibition; Q9Y253; recombinant Pol eta, fluorescent DNA replication assay; Potency, µM (highest dose often 114 µM), usual class: inhibitors; actives 1.2% (n = 390,000)
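Fluorescent replication assay: 50 nM final substrate added after a 15 min room-temperature compound preincubation with 10 nM enzyme. Signal taken at 0 min and again at 10 min.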
POLI inh = blocks human DNA polymerase iota activity. Q9UNA4. Pol iota fluorescent replication assay, 10 min. Potency, µM (top dose mostly 115 µM), usual class: inhibitors. actives 1% (n = 390,000)
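Fluorescent replication assay read twice, at 0 min and 10 min after adding 50 nM (final) substrate. Enzyme (10 nM) and compounds were first incubated 15 min at room temperature; enzyme-free buffer wells were negative controls.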
L3MBTL1 block = blocks human L3MBTL1. AID 485360. actives 0.66% (n = 230,000). AlphaScreen L3MBTL1–H3K9me1 peptide binding. Q9Y468. Potency, µM (titrated, usually from 57.1 µM), hits mostly inhibitors; further: nearly all actives have a fitted effect of over 60% in size
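First, the protein-peptide complex forms for 30 min at room temperature (L3MBTL1 50 nM, biotinylated H3K9me1 peptide 75 nM). Next, compounds are pin-transferred and incubated 30 min. Finally, AlphaScreen beads are added and read after 30 min.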
POLB inh = DNA polymerase beta (human) inhibition; P06746; Pol beta primer extension/strand displacement, fluorescence kinetic; Potency, µM (doses to about 114 µM), usual class: inhibitors; actives 1.3% (n = 340,000); AID 485314
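Kinetic readout of DNA synthesis with strand displacement by Pol beta. Compound and 10 nM enzyme sit 15 min at room temperature; 50 nM substrate starts the reaction, read immediately and at 10 min.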
Pol kappa inh-1 = blocks human DNA polymerase kappa activity; Q9UBT6; actives 0.53% (n = 400,000); AID 588579; Potency, µM (titrated, usually from 107 µM), hits mostly inhibitors; purified Pol kappa, fluorescent DNA synthesis assay, 10 min
Target sequence (Q9UBT6 whole entry, looked up): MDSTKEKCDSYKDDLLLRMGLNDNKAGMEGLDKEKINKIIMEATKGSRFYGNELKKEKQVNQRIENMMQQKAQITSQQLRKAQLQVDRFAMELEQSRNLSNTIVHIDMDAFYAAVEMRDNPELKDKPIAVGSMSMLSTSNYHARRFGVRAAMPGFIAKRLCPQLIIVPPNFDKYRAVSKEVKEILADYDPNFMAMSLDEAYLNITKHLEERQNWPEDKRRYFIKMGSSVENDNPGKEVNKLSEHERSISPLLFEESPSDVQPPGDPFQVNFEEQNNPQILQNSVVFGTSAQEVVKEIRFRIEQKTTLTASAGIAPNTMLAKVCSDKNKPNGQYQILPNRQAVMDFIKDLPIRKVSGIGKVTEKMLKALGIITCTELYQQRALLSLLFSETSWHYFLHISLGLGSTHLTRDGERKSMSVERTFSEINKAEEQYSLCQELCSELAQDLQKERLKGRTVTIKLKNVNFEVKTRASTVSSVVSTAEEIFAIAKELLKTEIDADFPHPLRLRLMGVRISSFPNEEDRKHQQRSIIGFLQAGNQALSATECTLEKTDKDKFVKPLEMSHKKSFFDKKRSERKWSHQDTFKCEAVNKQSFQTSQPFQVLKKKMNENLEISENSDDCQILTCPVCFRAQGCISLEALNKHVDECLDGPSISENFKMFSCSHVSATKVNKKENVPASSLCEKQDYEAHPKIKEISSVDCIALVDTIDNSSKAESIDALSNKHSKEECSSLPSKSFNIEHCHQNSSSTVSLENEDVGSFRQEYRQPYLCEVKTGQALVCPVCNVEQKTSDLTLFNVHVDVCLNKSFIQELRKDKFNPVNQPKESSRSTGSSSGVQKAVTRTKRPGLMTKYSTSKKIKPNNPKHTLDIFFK
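Kinetic fluorescence readout at 0 and 10 min followed reaction start with substrate at 50 nM final. Beforehand, enzyme (10 nM Pol kappa) stood 15 min with compound at room temperature; buffer-only wells were negative controls.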
WRN inhibitor = WRN helicase (human) inhibition | Q14191 | WRN helicase unwinding, fluorescent forked duplex, kinetic | Potency, µM (doses to about 114 µM), hits mostly inhibitors | actives 0.46% (n = 360,000) | AID 651768; further: nearly all actives have a fitted effect of over 55% in size
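Screening of the MLSMR collection measured strand separation of a quenched forked DNA duplex (100 nM) by 20 nM WRN with 2 mM ATP, all final. Compounds were preincubated with enzyme 15 min at room temperature.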
PGK validate = validation of Trypanosoma brucei phosphoglycerate kinase inhibitors | shares compounds with Pol kappa inh-1 | actives 79% (n = 500) | Potency, µM (highest dose often 57.5 µM), actives largely listed as inhibitors | AID 686980 | TbPGK coupled GAPDH assay, Kinase-Glo luminescence; further: nearly all actives have a fitted effect of over 65% in size
Pol iota confirm = Human Pol iota inhibitor confirmatory assay. Potency, µM, most hits filed as inhibitors. shares compounds with Pol kappa inh-1. actives 77% (n = 1,500). Pol iota primer extension, TAMRA/BHQ fluorescence
Pol kappa inh-2 = Pol kappa (human) inhibition, cherry-pick confirmation. shares compounds with Pol eta inh-1. purified Pol-kappa, fluorescent strand-displacement substrate. actives 76% (n = 920). Potency, µM, most hits filed as inhibitors
Pol eta inh-2 = confirmation of human DNA polymerase eta inhibitors | AID 720502 | shares compounds with Pol eta inh-1 | actives 64% (n = 2,600) | Pol eta primer extension, TAMRA/BHQ fluorescence, 10 min | Potency, µM, usual class: inhibitors
Each line names hits and unclear results; the compound was inactive in the other large screens (follow-up assays come after a bar, where shown). Compounds with a hit are over-represented: about 2.5% of the library has one in this group of screens. The call rests on the fitted dose curve; in most records, active means well fitted curve in the direction sought with a large enough effect; inconclusive means small, poorly fitted or top-dose-only effect, or another doubt; inactive means no such curve, though single readings can be large; an effect the other way counts as inactive or inconclusive.

NC(=O)Cn1nnc(-c2ccc(NC(=O)c3ccc(F)cc3)cc2)n1	none
Cc1cc(C)c(S(=O)(=O)N2CCN(CCN3C(=O)c4cccc5cccc(c45)C3=O)CC2)cc1[N+](=O)[O-]	none (no result: Pol eta inh-1, POLI inh, Pol kappa inh-1, WRN inhibitor)
COc1ccc(C(=O)N2C(=S)NC(=O)/C2=C\c2ccc(C)cc2)cc1	Pol eta inh-1 inconclusive, POLI inh inconclusive, POLB inh 50.1µM, Pol kappa inh-1 inconclusive, WRN inhibitor 50.1µM | Pol iota confirm 75.2 | Pol eta inh-2 inconclusive
O=C(O)CCCN1C(=O)/C(=C/c2cn(-c3ccccc3)nc2-c2cccs2)SC1=S	Pol eta inh-1 28µM, POLI inh 35µM, POLB inh 22µM, Pol kappa inh-1 inconclusive, WRN inhibitor 50µM (no result: L3MBTL1 block) | Pol iota confirm 42 | Pol eta inh-2 76
O=C(Cn1cnc([N+](=O)[O-])n1)c1ccccc1	POLB inh inconclusive
O=C1NC(=S)S/C1=C\C=C\c1ccc([N+](=O)[O-])o1	Pol eta inh-1 2.2µM, POLI inh 2.2µM, POLB inh inconclusive, Pol kappa inh-1 10µM, WRN inhibitor 40µM (no result: L3MBTL1 block) | PGK validate 2.6µM | Pol iota confirm 2.7 | Pol kappa inh-2 4.7 | Pol eta inh-2 4.8
O=C(O)C1Nc2c(O)cc(Cl)c([N+](=O)[O-])c2C2C=CCC12 (stereo not given)	Pol eta inh-1 1.3µM, POLI inh inconclusive, L3MBTL1 block 0.32µM, POLB inh 0.25µM, Pol kappa inh-1 1.8µM, WRN inhibitor 5µM | PGK validate 1.5µM | Pol iota confirm 15 | Pol eta inh-2 4.8
Cc1ccc(NC(=O)CCc2nnc(SCC(=O)Nc3ccccc3C)n2C)cc1Cl	none
COc1ccc(NC(=O)CCN2CCCCCC2)cc1	POLI inh inconclusive
CN(CC(=O)Nc1ccc(Cl)cc1)C(=O)c1cccc(S(=O)(=O)N2CCN(Cc3ccccc3)CC2)c1	none (no result: POLB inh)
O=C(c1cccc(N2C(=O)C3C4C=CC(C4)C3C2=O)c1)N1CCCCCC1 (stereo not given)	none (no result: L3MBTL1 block)
Cc1ccc(S(=O)(=O)NCc2ccccn2)c(C)c1	none
O=C(CN1CCCCCC1)N/N=C/c1ccc2ccccc2c1	none
CC(=O)OCC(=O)c1c[nH]c2ccccc12	none
CCc1ccc(C(=O)c2cn(CC(=O)Nc3ccc4c(c3)OCO4)c3ccc(OC)cc3c2=O)cc1	Pol eta inh-1 45µM, POLI inh inconclusive, POLB inh 10µM (no result: L3MBTL1 block, WRN inhibitor) | Pol iota confirm 21 | Pol kappa inh-2 17 | Pol eta inh-2 inconclusive
Cc1nn(CCC(=O)O)c2nc(-c3cccnc3)cc(C(F)(F)F)c12	none
COc1ccc2sc(/C=C/c3ccccc3O)[n+](C)c2c1	Pol eta inh-1 50µM, POLI inh 18µM, POLB inh 18µM, WRN inhibitor inconclusive | Pol iota confirm 67 | Pol kappa inh-2 67 | Pol eta inh-2 34
Cc1ccc(-n2c(O)c(C=NC3CCS(=O)(=O)C3)c3ccccc3c2=O)cc1C (stereo not given)	none (no result: L3MBTL1 block)
COc1ccc(N2Cc3cccc(C(=O)Nc4ccc(C)cc4)c3C2=O)cc1	POLI inh 79.4µM, POLB inh 12.6µM, Pol kappa inh-1 inconclusive (no result: Pol eta inh-1, L3MBTL1 block, WRN inhibitor) | Pol iota confirm inconclusive | Pol kappa inh-2 37.7 | Pol eta inh-2 inconclusive
COc1cc(C2C(C#N)=C(N)Oc3cc(C)n(CCN4CCOCC4)c(=O)c32)cc(OC)c1OC (stereo not given)	none
CCCN1C[C@@H](C)[C@@H](OC)CN(C)C(=O)c2ccc(NC(=O)c3cccc(F)c3)cc2OC[C@H]1C	none (no result: Pol eta inh-1, POLI inh, L3MBTL1 block, POLB inh, Pol kappa inh-1)
O=c1[nH]c2ccc([N+](=O)[O-])cc2nc1/C=C(\O)c1ccccc1	none (no result: L3MBTL1 block)
CCOc1ccc(NC(=O)Cn2nnc(C(=O)NCCc3ccccc3)c2N)cc1	Pol eta inh-1 inconclusive, POLI inh inconclusive, POLB inh inconclusive, Pol kappa inh-1 inconclusive (no result: L3MBTL1 block, WRN inhibitor) | Pol kappa inh-2 inconclusive
Cc1cc(C)n2nc(C(=O)OCC(=O)c3cc(C)n(C)c3C)nc2n1	Pol eta inh-1 14µM, POLI inh inconclusive, L3MBTL1 block inconclusive, POLB inh 32µM, Pol kappa inh-1 inconclusive, WRN inhibitor inconclusive | Pol iota confirm inconclusive | Pol eta inh-2 85
CCOC(=O)C(=CNc1ccc(Cl)cn1)C(=O)OCC	none
O=C(O)c1ccc(-c2ccc(/C=c3/sc4nc5ccccc5n4c3=O)o2)cc1Cl	Pol eta inh-1 1.6µM, POLI inh 3.2µM, POLB inh 4µM, Pol kappa inh-1 10µM, WRN inhibitor inconclusive (no result: L3MBTL1 block) | PGK validate 12µM | Pol iota confirm 15 | Pol kappa inh-2 3 | Pol eta inh-2 6
CC(=O)Nc1sc2c(c1-c1nc3ccccc3s1)CCNC2	none (no result: Pol eta inh-1, POLI inh, L3MBTL1 block, POLB inh, Pol kappa inh-1, WRN inhibitor) | Pol iota confirm 21 | Pol kappa inh-2 8.4
COc1cc(/C=N/NC(=O)c2cc(-c3cccn3C)n[nH]2)cc(OC)c1OC	Pol eta inh-1 28µM, POLI inh 3.5µM, POLB inh inconclusive, Pol kappa inh-1 inconclusive | Pol iota confirm inconclusive | Pol kappa inh-2 19 | Pol eta inh-2 27
Cc1ccc(-c2csc(NC(=O)c3ccc(C)o3)n2)cc1	none
O=C(Nc1ccc(S(=O)(=O)Nc2nccs2)cc1)c1nn(-c2ccccc2)ccc1=O	Pol eta inh-1 6.31µM, POLB inh inconclusive, WRN inhibitor 79.4µM (no result: L3MBTL1 block) | Pol iota confirm 21.2 | Pol kappa inh-2 11.9 | Pol eta inh-2 23.9
Cc1cc(C)c(NC(=O)Cn2c(=O)n(Cc3ccc(C(=O)NCc4ccco4)cc3)c(=O)c3sccc32)c(C)c1	Pol eta inh-1 inconclusive, POLI inh inconclusive, POLB inh 1.1µM, Pol kappa inh-1 inconclusive (no result: L3MBTL1 block, WRN inhibitor) | Pol iota confirm 47 | Pol eta inh-2 67
CN(C)CCCN=c1cc(-c2ccccc2)oc2ccc(Cl)cc12	none (no result: L3MBTL1 block)
Cn1c(C(=O)NC2CCCCC2)cc2sccc21	none | PGK validate inconclusive
CCCCCCc1c(C)c2ccc(OCC(=O)N[C@@H](Cc3ccccc3)C(=O)O)cc2oc1=O	Pol eta inh-1 35µM (no result: L3MBTL1 block) | Pol iota confirm 84 | Pol eta inh-2 inconclusive

Screening data from PubChem BioAssay.
